# Results filed as inconclusive are left out. Where a call stands in place of a potency, no number is given. The source made the active and inactive calls. Unless noted, the call rests on the fitted dose curve; in most records, active means well fitted curve in the direction sought with a large enough effect; inconclusive means small, poorly fitted or top-dose-only effect, or another doubt; inactive means no such curve, though single readings can be large; an effect the other way counts as inactive or inconclusive.
# Columns and labels:
# [1] = P-glycoprotein substrates identified in KB-8-5-11 adenocarcinoma cell line, qHTS therapeutic library screen (AID 1346987); further: nearly all actives have a fitted effect of over 65% in size; further: potency means the concentration at half of the fitted maximal effect
# Procedure, shortened: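 Steps: plate 500 KB-8-5-11 cells/well in DMEM + 10% FCS (colchicine removed); pin compounds in dose-response; incubate 72 h, 37 degree C, 5% CO2; add CellTiter-Glo, 5 min; read luminescence.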
# [2] = system: Zika virus NS2B-NS3 protease (unlinked complex); test: Primary screen GU Rhodamine qHTS for Zika virus inhibitors: Unlinked NS2B-NS3 protease assay (AID 1347159); further: nearly all actives have a fitted effect of over 60% in size
# Procedure, shortened: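 Noncovalent NS2B hydrophilic domain/NS3 protease complex (25 nM final) in 10 mM Tris-HCl pH 8.0, 0.01% Tween 20, preincubated 15 min with compounds (up to 114 microM), then 1.5 microM Rhodamine110 substrate. Fluorescence change over 15 min fitted to 4-parameter Hill.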
# [3] = target: Cytochrome P450 2D6 (Homo sapiens) (UniProt P10635); test: Cytochrome P450 family 2 subfamily D member 6 (CYP2D6) small molecule antagonists: luciferase biochemical (cell-free) qHTS assay (AID 1645840; active means well fitted curve in the direction sought with a large enough effect in the repeat runs; an effect the other way counts as inactive or inconclusive; further: potency means the concentration at half of the fitted maximal effect; nearly all actives have a fitted effect of over 55% in size)
# Cytochrome P450 2D6 (Homo sapiens), sequence (P10635 whole entry, looked up): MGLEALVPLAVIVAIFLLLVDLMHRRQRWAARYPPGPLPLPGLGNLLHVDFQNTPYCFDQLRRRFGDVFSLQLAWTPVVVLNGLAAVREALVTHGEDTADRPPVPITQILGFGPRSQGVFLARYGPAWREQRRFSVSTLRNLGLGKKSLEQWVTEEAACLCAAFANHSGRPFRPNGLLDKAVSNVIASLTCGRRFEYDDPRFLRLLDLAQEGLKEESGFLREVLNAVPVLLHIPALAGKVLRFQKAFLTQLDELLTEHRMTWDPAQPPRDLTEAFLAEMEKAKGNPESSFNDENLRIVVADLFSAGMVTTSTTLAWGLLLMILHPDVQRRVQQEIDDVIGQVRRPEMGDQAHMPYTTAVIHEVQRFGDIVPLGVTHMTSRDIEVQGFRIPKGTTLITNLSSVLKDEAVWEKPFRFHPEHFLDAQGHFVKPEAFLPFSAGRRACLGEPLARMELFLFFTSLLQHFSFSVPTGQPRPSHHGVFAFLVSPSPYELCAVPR
# Procedure, shortened: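 P450-Glo luminescent screen: recombinant CYP2D6 enzyme–proluciferin substrate mix preincubated with compound 10 min at room temperature, then NADPH regeneration added for 1 h at room temperature. Detection reagent added for 20 min; luciferin light read as relative luminescence units.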
# [4] = target: Cytochrome P450 2C9 (Homo sapiens) (UniProt P11712); test: Cytochrome P450 family 2 subfamily C member 9 (CYP2C9) small molecule antagonists: luciferase biochemical (cell-free) qHTS assay (AID 1645842; active means well fitted curve in the direction sought with a large enough effect in the repeat runs; an effect the other way counts as inactive or inconclusive; further: potency means the concentration at half of the fitted maximal effect; nearly all actives have a fitted effect of over 55% in size)
# Cytochrome P450 2C9 (Homo sapiens), sequence (P11712 whole entry, looked up): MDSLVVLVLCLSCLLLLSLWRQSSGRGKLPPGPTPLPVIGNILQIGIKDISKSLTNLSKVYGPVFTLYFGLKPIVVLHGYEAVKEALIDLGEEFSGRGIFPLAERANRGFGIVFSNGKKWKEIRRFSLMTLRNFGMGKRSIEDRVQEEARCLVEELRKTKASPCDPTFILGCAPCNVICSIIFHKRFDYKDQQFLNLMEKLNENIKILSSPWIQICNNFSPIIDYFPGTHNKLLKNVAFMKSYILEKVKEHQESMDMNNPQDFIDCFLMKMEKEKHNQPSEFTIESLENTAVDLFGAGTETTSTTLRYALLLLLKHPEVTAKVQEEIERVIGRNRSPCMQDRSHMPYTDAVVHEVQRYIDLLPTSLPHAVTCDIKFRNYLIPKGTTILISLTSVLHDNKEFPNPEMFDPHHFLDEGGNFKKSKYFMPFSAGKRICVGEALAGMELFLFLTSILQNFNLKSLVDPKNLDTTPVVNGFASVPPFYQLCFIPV
# Procedure, shortened: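 Luminescence, after 20 min with luciferin detection reagent, reflected CYP2C9 turnover during a 1 h NADPH-driven reaction at 37C. Enzyme-substrate mix contained 0.4% bovine serum albumin and was preincubated with compound 10 min at room temperature.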
# [5] = target: Glutathione peroxidase 1 (Homo sapiens) (UniProt P07203); test: Primary qHTS Assay for Inhibitors of Recombinant Selenoprotein Glutathione Peroxidase 1 (GPX1) (AID 1845191); further: nearly all actives have a fitted effect of over 65% in size
# Glutathione peroxidase 1 (Homo sapiens), sequence (P07203 whole entry, looked up): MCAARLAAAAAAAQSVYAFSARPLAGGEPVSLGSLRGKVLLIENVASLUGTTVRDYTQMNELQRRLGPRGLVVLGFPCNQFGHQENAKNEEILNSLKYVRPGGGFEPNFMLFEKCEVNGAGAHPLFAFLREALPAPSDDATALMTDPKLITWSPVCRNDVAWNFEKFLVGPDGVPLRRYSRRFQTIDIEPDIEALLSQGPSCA
# Procedure, shortened: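 Recombinant GPX1 (10 nM final) was preincubated with compound for 30 min at room temperature, then reacted with 1 mM GSH, 0.5 mM CHP, 0.5 mM NADPH and 100 nM glutathione reductase; NADPH fluorescence (340/450 nm) was read at 0 and 15 min.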
# HaCat [6] = test: Cytotoxic Profiling of Annotated Libraries Using Quantitative High-Throughput Screening (AID 1296008); conditions: Five cell lines viability, CellTiter-Glo ATP luminescence, 48-72 h; max response: stronger effect = lower value; further: nearly all actives have a fitted effect of over 60% in size; further: potency means the concentration at half of the fitted maximal effect
# Procedure, shortened: (§1)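 Compounds were pin-transferred onto cells and incubated 48 or 72 hr at 37 degree Celsius, 95% humidity. CellTiter-Glo was added, plates sat 10 min at room temperature, then ATP-coupled luminescence was imaged as the viability read-out.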
# KB-3-1 = test: as above; conditions: Five cell lines viability, CellTiter-Glo ATP luminescence, 48-72 h; max response: stronger effect = lower value
# Procedure, shortened: as §1
# HACAT [7] = test: qHTS assay to identify novel small-molecules to repurpose for Merkel cell carcinoma treatment (AID 1296009); conditions: MCC and control cell lines, CellTiter-Glo viability, 72 h; at 44.8 µM (top of the series) unless noted; further: nearly all actives have a fitted effect of over 60% in size
# Procedure, shortened: (§2)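 qHTS format: cells treated with library compounds in DMSO across 8 (NPC) or 11 (MIPE) concentrations. Readout after 72 hr at 37 degree celsius was CellTiter-Glo luminescence.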
# NIH3T3 = test: as above; conditions: MCC and control cell lines, CellTiter-Glo viability, 72 h; at 44.8 µM (top of the series) unless noted
# Procedure, shortened: as §2
# HeLa = test: Primary qHTS to identify gynecologic anti-cancer compounds using libraries of approved drugs and bioactive compounds (AID 1345084); conditions: Gynecologic cancer cell panel viability, ATPlite luminescence, 48 h; series mostly up to 57.5 µM; further: nearly all actives have a fitted effect of over 55% in size; further: potency means the concentration at half of the fitted maximal effect
# Procedure, shortened: (§3)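 Five-point cytotoxicity, 48 h drug exposure at 37 C, 5% CO2, on cells seeded 16 h beforehand. ATP content read by ATPlite luminescence.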
# SKOV3 = test: as above; conditions: Gynecologic cancer cell panel viability, ATPlite luminescence, 48 h; series mostly up to 57.5 µM
# Procedure, shortened: as §3
# [8] = Primary qHTS for inhibitors of nuclear receptor binding SET domain protein 2 (NSD2) in an RCH-ACV wild type WT cells (2C) (AID 1645877); further: nearly all actives have a fitted effect of over 70% in size; further: potency means the concentration at half of the fitted maximal effect
# [9] = target: Catechol O-methyltransferase (Homo sapiens) (UniProt P21964); test: Confirmatory Screen for Target Class Profiling of Small Molecule Inhibitors of Methyltransferases (AID 1745852); conditions: MTase-Glo luminescence, SAH detection, recombinant enzyme; measured here: COMT max response; stronger effect = lower value
# Catechol O-methyltransferase (Homo sapiens), sequence (P21964 whole entry, looked up): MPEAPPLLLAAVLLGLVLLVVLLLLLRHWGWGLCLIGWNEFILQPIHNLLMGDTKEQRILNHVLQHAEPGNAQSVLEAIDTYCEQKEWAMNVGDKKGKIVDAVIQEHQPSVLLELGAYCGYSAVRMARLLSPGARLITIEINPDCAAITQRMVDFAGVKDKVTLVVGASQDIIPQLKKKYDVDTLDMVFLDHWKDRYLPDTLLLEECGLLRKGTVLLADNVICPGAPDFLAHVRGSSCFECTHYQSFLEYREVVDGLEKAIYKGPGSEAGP
# [10] = target: Guanidinoacetate N-methyltransferase (Homo sapiens) (UniProt Q14353); test: as above; conditions: activity change, negative = inhibition: at 57.3 µM (top of the series) unless noted
# [11] = target: Nicotinamide N-methyltransferase (Homo sapiens) (UniProt P40261); test: as above; conditions: MTase-Glo luminescence, SAH detection, recombinant enzyme; measured here: NNMT max response; stronger effect = lower value
# Nicotinamide N-methyltransferase (Homo sapiens), sequence (P40261 whole entry, looked up): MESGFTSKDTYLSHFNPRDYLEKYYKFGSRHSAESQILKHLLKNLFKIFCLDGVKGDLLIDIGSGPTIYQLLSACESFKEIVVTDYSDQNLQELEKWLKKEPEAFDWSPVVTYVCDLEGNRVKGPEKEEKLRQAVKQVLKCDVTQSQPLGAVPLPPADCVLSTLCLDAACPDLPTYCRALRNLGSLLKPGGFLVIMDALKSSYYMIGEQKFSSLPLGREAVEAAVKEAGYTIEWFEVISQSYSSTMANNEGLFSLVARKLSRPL
# [12] = P-glycoprotein substrates identified in KB-3-1 adenocarcinoma cell line, qHTS therapeutic library screen (AID 1346986); further: nearly all actives have a fitted effect of over 60% in size
# Procedure, shortened: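 Resistance attributable to P-gp was assessed by comparing AC50 in KB-8-5-11 with parental KB-3-1 and by tariquidar reversal. Cells were exposed 72 h and viability read by CellTiter-Glo.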
# [13] = system: Zika virus NS2B-NS3 protease (linked construct); test: Primary screen NINDS Rhodamine qHTS for Zika virus inhibitors (AID 1347160); further: nearly all actives have a fitted effect of over 55% in size
# Procedure, shortened: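 Purified NS2B-NS3 protease with the NS2B hydrophilic domain joined by a flexible linker (25 nM) in 10 mM Tris-HCl pH 8.0, 0.01% Tween 20, preincubated 15 min at RT with compound; Rhodamine110 peptide substrate 1.5 µM; fluorescence change over 15 min; 4-parameter Hill fit.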
# CRL-7250 = normal cell line; test: qHTS assay to identify novel small-molecules to repurpose for Merkel cell carcinoma treatment (AID 1296009); conditions: MCC and control cell lines, CellTiter-Glo viability, 72 h; series mostly up to 92 µM; further: nearly all actives have a fitted effect of over 60% in size
# Procedure, shortened: as §2
compound,measurement,setting,value
COc1ccc2c(c1)c(CCN(C)C)cn2S(=O)(=O)c1ccccc1,Potency,[1],inactive
same,Potency,[2],inactive
same,Potency,[3],1.51 µM (active)
same,Potency,[4],15.1 µM (active)
same,Potency,[5],inactive
same,outcome,HaCat [6],inactive
same,max response,KB-3-1,-1.74% (inactive)
same,outcome,HACAT [7],inactive
same,outcome,NIH3T3,inactive
same,Potency,HeLa,inactive
same,Potency,SKOV3,inactive
C#C[C@]1(O)CC[C@H]2[C@@H]3CC[C@H]4Cc5nc6nc7ccccc7n6cc5C[C@]4(C)[C@H]3CC[C@@]21C,Potency,[1],20.6 µM (active)
same,Potency,[2],inactive
same,Potency,[8],11.5 µM (active)
same,activity,[9],-13.5%
same,"activity change, negative = inhibition",[10],-2.81%
same,activity,[11],-21%
same,Potency,[5],inactive
same,Potency,HeLa,inactive
C/C=C(\C)C(=O)OC1CC2C(CC=C3CC(OC4CC(OC)C(OC5CC(OC)C(OC6CC(OC)C(OC7CC(OC)C(O)C(C)O7)C(C)O6)C(C)O5)C(C)O4)CCC32C)C2(O)CCC(C(C)=O)C12C (stereo not drawn),outcome,[12],inactive [at 9.29 µM]
same,outcome,[1],inactive [at 9.29 µM]
same,Potency,[2],inactive
same,Potency,[13],inactive
same,Potency,[5],inactive
same,outcome,HaCat [6],inactive
same,outcome,KB-3-1,inactive
same,outcome,HACAT [7],inactive [at 9.27 µM]
same,outcome,NIH3T3,inactive [at 9.27 µM]
same,"activity change, negative = cytotoxicity",SKOV3,-3.35% [at 11.6 µM] (inactive)
CN1Cc2c(ccc3c2OCO3)[C@@H]2[C@H]1c1cc3c(cc1C[C@@H]2O)OCO3,Potency,[1],1.61 µM (active)
same,Potency,[2],inactive
same,Potency,[13],inactive
same,Potency,[8],2.26 µM (active)
same,Potency,[5],inactive
same,Potency,KB-3-1,2.86 µM (active)
c1ccc([C@@H]2C[C@H]2NC2CCNCC2)cc1,Potency,[1],inactive
same,Potency,[2],inactive
same,Potency,[3],10.7 µM (active)
same,Potency,[5],inactive
same,max response,KB-3-1,-11.5% (inactive)
same,Potency,HeLa,inactive
same,Potency,SKOV3,inactive
C=C(C)[C@@]12O[C@@H]1[C@@]1(C)C(=CC2=O)CC[C@@H](OC(C)=O)[C@@H]1C,Potency,[1],5.17 µM (active)
same,Potency,[8],3.25 µM (active)
same,Potency,KB-3-1,13 µM (active)
same,Potency,SKOV3,3.16 µM (active)
CN(C)[C@@H]1C(=O)C(C(N)=O)=C(O)[C@@]2(O)C(=O)C3=C(O)c4c(O)ccc(Cl)c4[C@@](C)(O)C3C[C@@H]12 (stereo partly drawn),Potency,[2],inactive
same,Potency,[13],inactive
same,Potency,[8],inactive
same,Potency,[5],inactive
same,outcome,NIH3T3,inactive
same,Potency,HeLa,inactive
same,Potency,SKOV3,inactive
CN1C(=O)[C@@H](Cc2c[nH]c3ccccc23)N=C(c2ccccc2F)c2ccccc21,Potency,[2],inactive
same,Potency,[3],9.52 µM (active)
same,Potency,[4],6.74 µM (active)
same,Potency,[5],inactive
same,max response,HaCat [6],-23.4% (inactive)
same,max response,KB-3-1,-7.12% (inactive)
same,Potency,CRL-7250,inactive
same,Potency,HeLa,inactive
same,Potency,SKOV3,inactive
COC1CC(O[C@H]2CC[C@@]3(C)C(CCC4C3CC[C@]3(C)C(C5=CC(=O)OC5)CCC43O)C2)OC(C)C1OC1OC(COC2OC(CO)C(O)C(O)C2O)C(O)C(O)C1O (stereo partly drawn),Potency,[1],1.74 µM (active)
same,Potency,[2],inactive
same,Potency,[13],inactive
same,Potency,[8],1.73 µM (active)
same,Potency,[5],inactive
same,Potency,KB-3-1,2.76 µM (active)
same,Potency,HeLa,2.82 µM (active)
same,Potency,SKOV3,3.16 µM (active)
CC12CCC3C(C1)c1c(cc(O)c(C(=O)c4ccccc4)c1OC3(C)C)O2 (stereo not drawn),Potency,[1],inactive
same,Potency,[13],inactive
same,Potency,[8],inactive
same,max response,HaCat [6],-1.85% (inactive)
same,max response,KB-3-1,-6.92% (inactive)
same,Potency,CRL-7250,inactive
same,Potency,HeLa,inactive
same,Potency,SKOV3,inactive
